# Records with an inconclusive call do not appear. Calls of active or inactive are those of the source. The calls were made as follows, unless noted: active = hit-call score of the fitted dose curve at least 0.9, where 1 is the maximum; inactive = score below 0.9.
# Experiments:
# [1] = test system: IYD (gene 389434); test: CCTE_GLTED_hIYD: CCTE's human Iodotyrosine Deiodinase (xIYD) Inhibition Assay, Great Lakes Toxicology and Ecology Division (GLTED) Lab (AID 2284317; active = hit-call score of the fitted dose curve at least 0.9, where 1 is the maximum;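 also: cell-free human IYD enzyme made in baculovirus insect cells; iodide freed from monoiodotyrosine measured by cerium arsenite color change at 420 nm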)
# Outline: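 Absorbance change at 420 nm from the iodide-catalysed cerium-arsenic reaction reports free iodide released by human IYD from monoiodotyrosine. Enzyme, substrate and chemical are incubated 3 h; loss of signal is fitted relative to DMSO baseline.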
# [2] = CCTE_Deisenroth_5AR_NBTE_donor: CCTE's 5alpha-reductase NanoBRET Target Engagement Assay […], Deisenroth Lab (AID 2284319); details: actives raise or lower the signal
# Outline: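 Donor NanoLuc luminescence at 460-20 nm is the read-out, serving artifact detection. Transiently expressed SRD5A2-NanoLuc in HEK293T; 5 h total chemical exposure, testosterone tracer added for the final 2 h; fitting bidirectional relative to DMSO baseline.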
# [3] = CCTE_Deisenroth_5AR_NBTE_acceptor: CCTE's 5alpha-reductase NanoBRET Target Engagement Assay - Autofluorescence Screen, Deisenroth Lab (AID 2284321); details: actives raise or lower the signal;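 also: compound fluorescence in the acceptor channel under 460 nm excitation flags autofluorescence artifacts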
# Outline: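 HEK293T cell-based NanoBRET assay read 5 h after dosing; this acceptor channel serves as an autofluorescence artifact screen. Chemicals at nominal 100 uM were scanned in three independent runs (n=3), excitation 460 nm. Fitting was bidirectional versus DMSO baseline.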
# [4] = test system: SRD5A2 (gene 6716); test: CCTE_Deisenroth_5AR_NBTE_ratio: CCTE's 5alpha-reductase NanoBRET Target Engagement Assay - Ratio, Deisenroth Lab (AID 2284322); details: actives raise or lower the signal
# Outline: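 HEK293T transiently expressing SRD5A2-NanoLuc; cells exposed to chemical (8-point, 10 nM - 29.9 uM) for 5 h total, testosterone tracer added for final 2 h. NanoBRET acceptor/donor ratio (650/460 nm), bidirectional fit vs DMSO.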
# [5] = IUF_NPC2-5_cytotoxicity_72hr: Cytotoxicity Assessment at 72 hours in the Leibniz Research Institute for Environmental Medicine (IUF) Neural Progenitor Cell Migration and Differentiation Assay for Cytotoxicity (NPC2-5) (AID 2284306; active = hit-call score of the fitted dose curve at least 0.9, where 1 is the maximum;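 also: LDH release into supernatant measured by resorufin fluorescence marking membrane damage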)
# Outline: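 Human fetal primary neural progenitor spheres (0.3 mm) plated on poly-D-lysine/laminin in N2 differentiation medium, exposed from day 0 at 37C. LDH-dependent resazurin-to-resorufin fluorescence in supernatant at 72 h; 7 concentrations, DMSO at most 0.1%.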
# [6] = IUF_NPC2-5_cytotoxicity_120hr: Cytotoxicity Assessment at 120 hours in the Leibniz Research Institute for Environmental Medicine (IUF) Neural Progenitor Cell Migration and Differentiation Assay (NPC2-5) (AID 2284307; active = hit-call score of the fitted dose curve at least 0.9, where 1 is the maximum;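 as to AC50: LDH released into supernatant as membrane damage marker via resorufin fluorescence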)
# Outline: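 Human fetal neural progenitor spheres (0.3 mm, GW 16-19 cortex) were plated on poly-D-lysine/laminin in N2 differentiation medium and exposed for 120 h, with half-medium refresh at day 3. LDH release into supernatant was read by resorufin fluorescence.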
# [7] = IUF_NPC2-5_cell_number_120hr: Cell Number Assessment at 120 hours in the Leibniz Research Institute for Environmental Medicine (IUF) Neural Progenitor Cell Migration and Differentiation Assay (NPC2-5) (AID 2284308);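 also: count of Hoechst-stained nuclei in migration zone around plated human neural progenitor spheres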
# Outline: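 Primary human fetal neural progenitor spheres (GW 16-19, 0.3 mm) plated on poly-D-lysine/laminin in N2 differentiation medium, exposed from day 0 for 120 h with half-medium refresh at day 3; Hoechst-positive nuclei counted in migration area versus DMSO control.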
# [8] = IUF_NPC2-5_viability_120hr: Viability Assessment at 120 hours in the Leibniz Research Institute for Environmental Medicine (IUF) Neural Progenitor Cell Migration and Differentiation Assay (NPC2-5) (AID 2284312)
# Outline: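 Human fetal neural progenitor spheres (0.3 mm) plated on poly-D-lysine/laminin in N2 differentiation medium, exposed 120 h with half-medium refresh at day 3. Viability by alamar blue resazurin fluorescence; 7 concentrations, DMSO max 0.1%.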
# [9] = CCTE_Mundy_HCI_iCellGluta_NOG_NeuriteLength: CCTE's Neurite Outgrowth Assay in iCellGluta cells for Neurite Length, Mundy Lab (AID 2284318; active = hit-call score of the fitted dose curve at least 0.9, where 1 is the maximum)
# Outline: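 Automated high-content imaging of betaIII-tubulin (Alexa Fluor-488) and Hoechst-stained cells gave neurite length, normalized to the DMSO baseline.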
# [10] = test system: TTR (gene 7276); test: CCTE_GLTED_hTTR_0.5uM: CCTE's human Transthyretin (hTTR) Inhibition Assay, with 0.5uM TTR, Great Lakes Toxicology and Ecology Division (GLTED) Lab (AID 2284320)
# Procedure: CCTE_GLTED_hTTR is a cell-free, single-readout assay designed to test the chemicals' ability to displace T4 from the human transthyretin (TTR) protein. TTR (at 0.125uM or 0.5uM) is incubated in presence of test chemical for 2 hours during which disrupting chemicals displace ANSA from the TTR protein. Results read fluorescence at 380 excitation and 475 emission.CCTE_GLTED_hTTR_0.5uM is the assay component measured from the CCTE_GLTED_hTTR assay. It is designed to make measurements of fluorescent polarization, using a form of binding reporter, as detected with Fluorescence signals by Fluorescence technology.Data from the assay component CCTE_GLTED_hTTR_0.5uM was analyzed at the assay endpoint CCTE_GLTED_hTTR_0.5uM in the positive analysis fitting direction relative to DMSO as the negative control and baseline of activity. Using a type of binding reporter, loss-of-signal activity can be used to understand a chemical's ability to displace T4 from transthyretin. To generalize the intended target to other relatable targets, this assay endpoint is annotated to the 'transporter' intended target family, where the subfamily is 'hormone carrier protein'.
compound,measurement,setting,value
Nc1ccc(N)c2c1C(=O)c1ccccc1C2=O,outcome,[1],inactive
same,outcome,[2],inactive
same,AC50,[3],7.65 µM (active)
same,AC50,[4],2.08 µM (active)
[O-]n1ccccc1=S.[O-]n1ccccc1=S.[Zn+2],outcome,[2],inactive
same,outcome,[3],inactive
same,outcome,[4],inactive
Clc1ccc(C(c2ccccc2Cl)C(Cl)Cl)cc1 (stereo not given),outcome,[2],inactive
same,outcome,[3],inactive
same,outcome,[4],inactive
CCCCCCCCCCCCCCN(CCO)CCO,AC50,[1],38.6 µM (active)
same,AC50,[2],62.3 µM (active)
same,AC50,[3],50 µM (active)
same,AC50,[4],77.7 µM (active)
Nc1ccc2cc(S(=O)(=O)O)cc(O)c2c1N=Nc1ccccc1C(F)(F)F,AC50,[1],100 µM (active)
C=CC(=O)OCCCC,outcome,[2],inactive
same,outcome,[3],inactive
same,outcome,[4],inactive
COCCOCCOCCO,outcome,[5],inactive
same,outcome,[6],inactive
same,outcome,[7],inactive
same,outcome,[8],inactive
same,outcome,[9],inactive
COc1ccc(N=Nc2cc(C)c(N=Nc3ccc(S(=O)(=O)O)cc3)cc2OC)cc1,outcome,[1],inactive
same,AC50,[2],50 µM (active)
same,AC50,[3],40.6 µM (active)
same,AC50,[4],87 µM (active)
CCCCCCCC(=O)OCC(O)CO (stereo not given),outcome,[2],inactive
same,outcome,[3],inactive
same,outcome,[4],inactive
O=[N+]([O-])c1ccc(O)cc1C(F)(F)F,outcome,[2],inactive
same,outcome,[3],inactive
same,AC50,[4],50 µM (active)
N[C@@H](Cc1cc(I)c(Oc2cc(I)c(O)c(I)c2)c(I)c1)C(=O)O,AC50,[10],0.205 µM (active)
CC(=O)O[C@H]1C[C@@H]2CC[C@@]1(C)C2(C)C,outcome,[2],inactive
same,outcome,[3],inactive
same,outcome,[4],inactive
CCCCCCCCc1ccc(S(=O)(=O)O)cc1,AC50,[1],100 µM (active)
COCCc1ccc(OCC(O)CNC(C)C)cc1 (stereo not given),outcome,[5],inactive
same,outcome,[6],inactive
same,outcome,[7],inactive
same,outcome,[8],inactive
same,outcome,[9],inactive
COc1ccccc1N=Nc1c(S(=O)(=O)O)cc2cc(S(=O)(=O)O)cc(NC(C)=O)c2c1O,AC50,[1],94.8 µM (active)
CCCCCCCCCCCCCC(=O)OCC(O)CO (stereo not given),AC50,[1],100 µM (active)
Oc1c(Cl)cc(Cl)c(Cl)c1Cc1c(O)c(Cl)cc(Cl)c1Cl,AC50,[5],0.702 µM (active)
same,AC50,[6],0.295 µM (active)
same,AC50,[7],0.204 µM (active)
same,AC50,[8],0.147 µM (active)
CCCCCCCCC=CCCCCCCCC1=NCCN1CCO,AC50,[1],66.2 µM (active)

# — PubChem BioAssay (EPA / NIEHS)
